Test systems include K-562 leukemia; MALME-3M melanoma; MDA-MB-231 breast; SF-268 CNS; SF-295 CNS; SF-539 CNS; M14 melanoma; HCT-15 colon; HT29 colon; SNB-75 CNS; SNB-19 CNS; U251 CNS; PC-3 prostate; SK-MEL-5 melanoma; UACC-62 melanoma; LOX IMVI melanoma; SK-MEL-28 melanoma; SK-MEL-2 melanoma; RXF 393 renal; UACC-257 melanoma.
Holding throughout (assay): NCI-60 one-dose screen, 48 h (100 = growth as untreated, 0 = no growth, -100 = all killed)
Common to all, as to conditions: 10 µM unless noted

The structures appear in SMILES notation. This is part of a sample that, as a whole, favours compounds with a hit. Of some 83,000 tested, about 20% had one in any assay.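 Single-concentration screen, 48 h exposure, 96-well plates. Endpoint: percent growth. Below 10 = active.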 A number with no mark means an inactive call. Calls of active or inactive are those of the source.

With `C[n+]1ccc(Nc2ccc(NC(=O)c3ccc(Nc4cc[n+](C)c5ccc(N)cc45)cc3)cc2)cc1`, the growth was 88.5% in the test on K-562 leukemia; 142% with MALME-3M melanoma; 97% with MDA-MB-231 breast; 105% with SF-268 CNS; 72.7% in the test with SF-295 CNS; 85.9% in the test with SF-539 CNS. Besides, the growth in the test with M14 melanoma was 103%; with HCT-15 colon, 99.9%; in the test on HT29 colon it was 96.9%; with SNB-75 CNS, 97.2%; with SNB-19 CNS, 100%; in the test on U251 CNS, 92%. The growth with PC-3 prostate was 90.1%; in the test with SK-MEL-5 melanoma, 90.4%; in the test with UACC-62 melanoma, 89.2%; with LOX IMVI melanoma, 103%; with SK-MEL-28 melanoma, 116%; in the test with SK-MEL-2 melanoma it was 71.5%.

Regarding `C[C@]12C[C@H](O)[C@H]3[C@@H](CCC4=CC(=O)CC[C@@]43C)[C@@H]1CC[C@@H]2C(=O)CO`, the growth in the test on K-562 leukemia was 66.7%; with MALME-3M melanoma, 95.3%; in the test on MDA-MB-231 breast, 80.5%; in the test on SF-268 CNS, 98.8%; with SF-295 CNS, 126%; in the test with SF-539 CNS it was 89.3%. The growth with M14 melanoma is 107%; in the test on HCT-15 colon, 92%; in the test with HT29 colon, 108%; in the test on SNB-75 CNS it was 78.5%; in the test with SNB-19 CNS, 95.6%; in the test with U251 CNS it was 93.5%. Further, the growth is 97.3% with PC-3 prostate; 91% in the test with SK-MEL-5 melanoma; 91.4% in the test with UACC-62 melanoma; 97.7% in the test on LOX IMVI melanoma; 102% with SK-MEL-28 melanoma; 93.4% in the test with SK-MEL-2 melanoma.

Turning to `O=C1NCC(Nc2ccc(Br)cc2Cl)C(=O)N1` (stereo not given), the growth was 95.5% in the test with K-562 leukemia; 104% with MDA-MB-231 breast; 112% in the test on RXF 393 renal; 105% in the test with SF-268 CNS; 118% in the test on SF-295 CNS; 98.9% with SF-539 CNS. For the same compound, the growth in the test with UACC-257 melanoma is 160%; in the test on M14 melanoma, 93.8%; with HCT-15 colon, 107%; in the test on SNB-75 CNS, 91%; in the test with SNB-19 CNS it was 102%; in the test on U251 CNS, 123%. The growth with SK-MEL-5 melanoma is 104%; in the test with UACC-62 melanoma, 101%; in the test on LOX IMVI melanoma, 105%; with SK-MEL-28 melanoma, 110%.

For `Clc1ccc(-c2nc(-c3cccs3)no2)c(Cl)c1`, the growth is 96.1% in the test with K-562 leukemia; 103% in the test on MALME-3M melanoma; 107% in the test on RXF 393 renal; 99.2% in the test with SF-268 CNS; 107% with SF-295 CNS; 108% in the test with SF-539 CNS. The growth was 76.2% with UACC-257 melanoma; 100% with M14 melanoma; 73.5% in the test with HCT-15 colon; 63.5% in the test on SNB-75 CNS; 104% in the test on SNB-19 CNS; 90.1% with U251 CNS. The growth in the test on PC-3 prostate is 83.2%; in the test with SK-MEL-5 melanoma, 83.9%; with UACC-62 melanoma it was 89%; with LOX IMVI melanoma, 103%; with SK-MEL-28 melanoma, 104%; with SK-MEL-2 melanoma it was 123%.

Regarding `COc1cc(/C=C2\COc3ccc(O)c(O)c3C2=O)cc(OC)c1`, the growth with K-562 leukemia is -0.232% (active); in the test with MALME-3M melanoma, -59.4% (active); with MDA-MB-231 breast, -37.1% (active); with SF-268 CNS it was 11%; in the test with SF-295 CNS, 80.3%; in the test on SF-539 CNS it was -70.1% (active). The growth with UACC-257 melanoma is 6.52% (active); in the test with HCT-15 colon, -24.1% (active); in the test with HT29 colon, 3.57% (active); in the test on SNB-75 CNS, 26.5%; with SNB-19 CNS, 11.2%; in the test with U251 CNS it was -19.3% (active). For the same compound, the growth with PC-3 prostate was -3.29% (active); in the test with UACC-62 melanoma it was -86.3% (active); in the test with LOX IMVI melanoma, -66.2% (active); in the test with SK-MEL-28 melanoma, 14.1%; in the test on SK-MEL-2 melanoma, 86.5%.

For `COC(=O)CCC1=C(C)C(C)=N/C1=C\c1[nH]c(-c2ccc[nH]2)cc1OC`, the growth is -16.4% (active) in the test with K-562 leukemia; -33.4% (active) in the test with MDA-MB-231 breast; 23.3% with RXF 393 renal; 25.3% with SF-268 CNS; -44.6% (active) in the test with SF-295 CNS; -9.38% (active) with SF-539 CNS. For the same compound, the growth in the test on UACC-257 melanoma is -1.25% (active); in the test on M14 melanoma, 9.58% (active); in the test on HCT-15 colon it was -2.64% (active); in the test on SNB-75 CNS, -34.9% (active); with SNB-19 CNS it was 35%; in the test with U251 CNS it was -22.9% (active). The growth is -91.5% (active) in the test on SK-MEL-5 melanoma, -67.4% (active) with UACC-62 melanoma, -55.5% (active) with LOX IMVI melanoma and 10.7% in the test on SK-MEL-28 melanoma.

In the case of `CC(=O)NCCSC(=O)C(=O)SCCNC(C)=O`, the growth in the test with K-562 leukemia was 95.6%; in the test with MALME-3M melanoma it was 138%; with MDA-MB-231 breast it was 107%; with SF-268 CNS, 109%; in the test on SF-295 CNS, 102%; in the test with SF-539 CNS, 97.5%. In addition, the growth in the test on M14 melanoma was 106%; in the test on HCT-15 colon, 119%; with HT29 colon, 120%; in the test with SNB-75 CNS, 93%; in the test on SNB-19 CNS it was 104%; in the test on U251 CNS it was 108%. Besides, the growth in the test on PC-3 prostate was 109%; in the test on SK-MEL-5 melanoma, 104%; with UACC-62 melanoma, 99.4%; in the test with LOX IMVI melanoma it was 104%; in the test with SK-MEL-28 melanoma, 118%; in the test on SK-MEL-2 melanoma, 19%.

Consider `O=[N+]([O-])c1ccc(N/N=C/c2c(O)ccc3ccccc23)nc1`, for which the growth is 31.7% in the test with K-562 leukemia; 47.5% with MDA-MB-231 breast; 67.1% with RXF 393 renal; 45.8% with SF-268 CNS; 25.1% in the test on SF-295 CNS; 46% in the test with SF-539 CNS. Besides, the growth in the test with UACC-257 melanoma is 29.5%; in the test with M14 melanoma it was 65.3%; with HCT-15 colon, 24.5%; in the test on SNB-75 CNS, 69.3%; in the test with SNB-19 CNS it was 62.7%; in the test on U251 CNS, 35.8%. Besides, the growth is 40% in the test on SK-MEL-5 melanoma, 41.7% with UACC-62 melanoma, 21% in the test on LOX IMVI melanoma and 64.8% in the test on SK-MEL-28 melanoma.

For `CCC(CCC(C)C1CCC2C3CC=C4CC(O)CCC4(C)C3CCC12C)C(C)C` (stereo not given) (tested in a mixture with another compound), the growth in the test with K-562 leukemia was 82%; in the test with MALME-3M melanoma it was 138%; with MDA-MB-231 breast, 115%; in the test with SF-268 CNS, 79.9%; with SF-295 CNS, 76.9%; in the test with SF-539 CNS, 80.3%. Moreover, the growth was 92.2% in the test on M14 melanoma; 95.6% in the test with HCT-15 colon; 98.9% in the test with HT29 colon; 119% in the test on SNB-75 CNS; 98.6% with SNB-19 CNS; 90.2% with U251 CNS. Besides, the growth is 45.8% in the test on PC-3 prostate; 96% in the test with SK-MEL-5 melanoma; 95% in the test on UACC-62 melanoma; 99.1% in the test with LOX IMVI melanoma; 91.7% with SK-MEL-28 melanoma; 24.3% in the test on SK-MEL-2 melanoma.
